Most compounds without a hit are left out; they make up all but 2.4% or so of the library.
POLI inh = qHTS for Inhibitors of Polymerase Iota | DNA polymerase iota (Homo sapiens), Q9UNA4 | AID 588590, 2011 | Pol iota fluorescent replication assay, 10 min | Potency, µM (titrated, usually from 115 µM), for the others: top-dose activity, negative = inhibition, usual class: inhibitors | 390,000 compounds, 1% hits
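Fluorescent replication assay read twice, at 0 min and 10 min after adding 50 nM (final) substrate. Enzyme (10 nM) and compounds were first incubated 15 min at room temperature; enzyme-free buffer wells were negative controls.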
FEN1 inhibitor = qHTS Assay for the Inhibitors of Human Flap endonuclease 1 (FEN1); P39748; 390,000 compounds, 0.35% hits; AID 588795, 2011; Recombinant FEN1 flap cleavage, fluorescence, 15 min; Potency, µM (highest dose often 114 µM), for the others: top-dose activity change, negative = inhibition, actives largely listed as inhibitors; note: % is set by controls: 0 for no effect and ±100 for the full control effect; nearly all actives have a fitted effect of over 65% in size
Target sequence (P39748 whole entry, looked up): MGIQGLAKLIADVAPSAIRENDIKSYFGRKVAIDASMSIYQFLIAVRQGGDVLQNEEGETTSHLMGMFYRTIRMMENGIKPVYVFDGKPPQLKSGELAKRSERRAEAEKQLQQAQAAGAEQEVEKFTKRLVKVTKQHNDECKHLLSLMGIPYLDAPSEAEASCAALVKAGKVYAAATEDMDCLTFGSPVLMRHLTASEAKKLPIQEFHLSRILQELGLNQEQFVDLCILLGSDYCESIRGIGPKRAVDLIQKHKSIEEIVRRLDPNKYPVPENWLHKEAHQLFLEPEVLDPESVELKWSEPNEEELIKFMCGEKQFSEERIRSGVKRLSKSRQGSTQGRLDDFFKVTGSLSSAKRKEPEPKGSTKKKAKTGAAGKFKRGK
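Steps: FEN1 (10 nM) dispensed; compound added by pin tool; 15 min at room temperature; substrate added to 50 nM final; reads at 0 min and 15 min; data normalized and fitted (four-parameter Hill).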
Pol kappa inh-1 = qHTS for Inhibitors of Polymerase Kappa. purified Pol kappa, fluorescent DNA synthesis assay, 10 min. Potency, µM (top dose mostly 107 µM), inactives show top-dose activity, negative = inhibition, usual class: inhibitors. 400,000 compounds, 0.53% hits. AID 588579, 2011; note: % is set by controls: 0 for no effect and ±100 for the full control effect
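Readout: fluorescence, taken kinetically at 0 and 10 min. Conditions: 10 nM Pol kappa, 15 min RT compound preincubation, 50 nM substrate final. Controls: enzyme-free buffer wells.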
POLB inh = qHTS Assay for Inhibitors of DNA Polymerase Beta | AID 485314, 2010 | 340,000 compounds, 1.3% hits | P06746 | Potency, µM (doses to about 114 µM), for inactives: at the top dose activity change, negative = inhibition, most hits filed as inhibitors | Pol beta primer extension/strand displacement, fluorescence kinetic; note: % is set by controls: 0 for no effect and ±100 for the full control effect
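Pol beta (10 nM) was preincubated with compound for 15 min at room temperature. The reaction was then started with 50 nM substrate and read immediately and after a further 10 min at room temperature.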
WRN helicase inh = qHTS for Inhibitors of WRN Helicase; WRN helicase unwinding, fluorescent forked duplex, kinetic; 360,000 compounds, 0.46% hits; Bifunctional 3'-5' exonuclease/ATP-dependent helicase WRN (Homo sapiens), Q14191; Potency, µM (series often up to 114 µM), for inactives: top-dose activity change, negative = inhibition, most hits filed as inhibitors; AID 651768, 2012; note: % is set by controls: 0 for no effect and ±100 for the full control effect; nearly all actives have a fitted effect of over 55% in size
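Primary qHTS, 1536-well format. 20 nM WRN + compound, 15 min RT; start with 100 nM forked fluorophore/quencher duplex, 2 mM ATP (final); kinetic read ex 525/em 598 nm.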
Pol eta inh-1 = qHTS for Inhibitors of Polymerase Eta. Potency, µM (series often up to 114 µM), for inactives: top-dose activity change, negative = inhibition, usual class: inhibitors. DNA polymerase eta (Homo sapiens), Q9Y253. 390,000 compounds, 1.2% hits. recombinant Pol eta, fluorescent DNA replication assay; note: % is set by controls: 0 for no effect and ±100 for the full control effect
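Fluorescent replication assay: 50 nM final substrate added after a 15 min room-temperature compound preincubation with 10 nM enzyme. Signal taken at 0 min and again at 10 min.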
PGK validate = qHTS for inhibitors of Phosphogylcerate Kinase: Hit Validation Screen; shares compounds with Pol kappa inh-1; TbPGK coupled GAPDH assay, Kinase-Glo luminescence; Potency, µM (titrated, usually from 57.5 µM), inactives show top-dose activity change, negative = inhibition, usual class: inhibitors; 500 compounds, 79% hits; note: % is set by controls: 0 for no effect and ±100 for the full control effect; nearly all actives have a fitted effect of over 65% in size
POLI cherry-pick = qHTS for Inhibitors of Polymerase Iota: Confirmatory Assay for Cherry-picked Compounds; shares compounds with Pol kappa inh-1; Pol iota primer extension, TAMRA/BHQ fluorescence; Potency, µM, hits mostly inhibitors; 1,500 compounds, 77% hits
Pol kappa inh-2 = qHTS for Inhibitors of Polymerase Kappa: Confirmatory Assay for Cherry-picked Compounds; Potency, µM, usual class: inhibitors; shares compounds with Pol eta inh-1; 920 compounds, 76% hits; AID 720501, 2013; purified Pol-kappa, fluorescent strand-displacement substrate
Pol eta inh-2 = qHTS for Inhibitors of Polymerase Eta: Confirmatory Assay for Cherry-picked Compounds | shares compounds with Pol eta inh-1 | Pol eta primer extension, TAMRA/BHQ fluorescence, 10 min | 2,600 compounds, 64% hits | Potency, µM, usual class: inhibitors
Numbers without * were called inactive; [ ] = remark or other dose. Calls come from the whole dose curve; as a rule, active = well fitted curve in the direction sought with a large enough effect; inconclusive = small, poorly fitted or top-dose-only effect, or another doubt; inactive = no such curve, though single readings can be large; an effect the other way counts as inactive or inconclusive. Potency is the fitted concentration of half-maximal effect.

What do the screens show for `O=C(Nc1ccccc1F)c1cc(-c2ccco2)nc2ccccc12`?
POLI inh: inconclusive; FEN1 inhibitor: 1%; Pol kappa inh-1: -31%; WRN helicase inh: inconclusive; Pol eta inh-1: 79µM*; POLI cherry-pick: inconclusive; Pol eta inh-2: 85*

What do the screens show for `O=C(NC(c1ccc(-c2ccccc2)cc1)c1cnccn1)C1CCN(Cc2cccc(C(F)(F)F)c2)CC1` (configuration not stated)?
WRN helicase inh: -17%

How did CC(C)(C)c1ccc(S(=O)(=O)c2cnc(SCC(=O)Nc3ccc(F)c(Cl)c3)[nH]c2=O)cc1 do in these assays?
POLI inh: inconclusive; FEN1 inhibitor: 50µM*; Pol kappa inh-1: inconclusive; POLB inh: 79µM*; Pol eta inh-1: 28µM*; POLI cherry-pick: inconclusive; Pol eta inh-2: inconclusive

What do the screens show for `CCOc1ccc(Cl)cc1-c1cc(C(=O)Nc2ccc(Br)cc2)[nH]n1`?
WRN helicase inh: -3%

How did Cc1ccc(CNC(=O)C(=O)Nc2c3c(nn2-c2ccc(F)cc2)CSC3)cc1 do in these assays?
POLI inh: 1%; FEN1 inhibitor: -4%; Pol kappa inh-1: -2%[60.1 µM]; POLB inh: inconclusive; Pol eta inh-1: 5%

Results for Cc1ccc(NC(=O)[C@@H](c2ccccc2)N2Cc3ccccc3C2=O)cc1 ?
POLI inh: -1%; FEN1 inhibitor: -24%; Pol kappa inh-1: -3%; POLB inh: 19%; Pol eta inh-1: -15%

How did Cn1c(Oc2ccncc2)nc2cc(-c3ccsc3)sc2c1=O do in these assays?
WRN helicase inh: 13%

How did CCCOc1ccc(NC(=O)CC2C(=O)N(c3ccc(C)cc3)C(=O)N2C(C)C)cc1 (configuration not stated) do in these assays?
POLI inh: 7%; FEN1 inhibitor: 8%; Pol kappa inh-1: 3%; POLB inh: 0%; Pol eta inh-1: -18%

How did Cc1oc(-c2ccc(Cl)cc2)cc1-c1nn2c(-c3ccoc3C)nnc2s1 do in these assays?
POLI inh: inconclusive; FEN1 inhibitor: -1%; Pol kappa inh-1: inconclusive; POLB inh: 3.5µM*; WRN helicase inh: inconclusive; Pol eta inh-1: 4.5µM*; POLI cherry-pick: inconclusive; Pol eta inh-2: 76*

Results for Cc1cc(C(=O)NCc2ccc(C(=O)O)o2)c(C)o1 ?
POLI inh: 20µM*; FEN1 inhibitor: 1%; Pol kappa inh-1: 32µM*; POLB inh: 28µM*; WRN helicase inh: -34%[57.1 µM]; Pol eta inh-1: 4µM*; PGK validate: inconclusive; POLI cherry-pick: 27*; Pol eta inh-2: 6.7*

Results for CC[C@H](NC(=O)/C=C/[C@H]1O[C@@H](n2cc(C)c(=O)[nH]c2=O)C[C@@H]1O)c1ccccc1 ?
WRN helicase inh: 3%

Results for N#C/C(=C/c1cccn1-c1cccc(C(=O)O)c1)c1ccc(Cl)cc1 ?
POLI inh: 20µM*; FEN1 inhibitor: 7%; Pol kappa inh-1: inconclusive; POLB inh: 8.9µM*; WRN helicase inh: -10%[11.6 µM]; Pol eta inh-1: 50µM*; POLI cherry-pick: 75*; Pol kappa inh-2: 75*; Pol eta inh-2: inconclusive

What do the screens show for `CN(C)c1ccc(-c2ccc3c(=O)c4ccccc4n(C)c3c2)cn1`?
POLI inh: inconclusive; FEN1 inhibitor: -13%; Pol kappa inh-1: -6%; POLB inh: inconclusive; WRN helicase inh: -18%[11.6 µM]; Pol eta inh-1: 20µM*; POLI cherry-pick: inconclusive; Pol eta inh-2: inconclusive

What do the screens show for `O=C(COc1ccc(/C=N/NC(=O)c2ccc(O)cc2)cc1)Nc1cccc([N+](=O)[O-])c1`?
POLI inh: inconclusive; FEN1 inhibitor: inconclusive; Pol kappa inh-1: inconclusive; POLB inh: 10µM*; WRN helicase inh: inconclusive; Pol eta inh-1: 14µM*; PGK validate: 12µM*; POLI cherry-pick: inconclusive

What do the screens show for `CCN(CC)C(=O)CC(c1cc(OC)c(OC)c(OC)c1)c1c(OC)cc(OC)c2c(-c3ccccc3)cc(=O)oc12` (configuration not stated)?
POLI inh: 71µM*; FEN1 inhibitor: -29%; Pol kappa inh-1: 79µM*; POLB inh: 40µM*; WRN helicase inh: -11%[11.6 µM]; Pol eta inh-1: 40µM*; POLI cherry-pick: 24*; Pol eta inh-2: 60*

What do the screens show for `CC(C)(CS(=O)(=O)[O-])NC(=O)CC[N+](C)(C)CCO`?
POLI inh: 1.4µM*; FEN1 inhibitor: 40µM*; Pol kappa inh-1: 22µM*; POLB inh: 2µM*; WRN helicase inh: 7.9µM*; Pol eta inh-1: 0.79µM*; PGK validate: 3.3µM*; Pol eta inh-2: 8.5*

How did CCc1ccc(C(=O)c2cn(CC(=O)Nc3ccc4c(c3)OCO4)c3ccc(CC)cc3c2=O)cc1 do in these assays?
POLI inh: -94%; FEN1 inhibitor: 3%; Pol kappa inh-1: -5%; POLB inh: 4.5µM*; Pol eta inh-1: 89µM*; POLI cherry-pick: 42*; Pol eta inh-2: inconclusive

Compound activity as filed in PubChem.
